PubChem BioAssay AID1159580 (chemical genetic matrix, 2015)
Values joined by “and” are separate entries in the source; they are usually repeats but may differ in a detail not shown here. Identical values can stand only once. Hit rate of the full screen: of about 5,500 compounds, about 2,000 (36%) were called active. Another 18% or so got no clear call; they are omitted. No stated cut-off is given here; in the data, active means normalized growth mostly below about 0.91 (no sharp cut-off); inconclusive means no clear call, values can overlap the other calls; inactive means mostly above about 0.92. The list shows a part of the results.

Test: chemical genetic growth profiling, strain panel (AID 1159580);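 further: tested at 20 µM; growth read once vehicle control cultures reached saturation at 30 °C; 1 = growth at the plate median or of vehicle wells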
Conditions: S. cerevisiae deletion strains, growth OD

Measured: normalized growth

COc1ccc(Cl)cc1C(=O)NCCc1ccc(S(=O)(=O)NC(=O)NC2CCCCC2)cc1
inactive: locus YAL013W, strain DEP1, stronger effect = lower value 0.982 | locus YAL021C, strain ccr4, stronger effect = lower value 1.01 | locus YAL026C, strain drs2, stronger effect = lower value 1 | locus YAL030W, strain snc1, stronger effect = lower value 1 | locus YAL040C, strain CLN3, stronger effect = lower value 0.984 | locus YBL061C, strain skt5, stronger effect = lower value 1 | locus YBR009C, strain hhf1, stronger effect = lower value 0.993 | locus YBR021W, strain FUR4, stronger effect = lower value 1.03 | locus YBR023C, strain chs3, stronger effect = lower value 1 | locus YBR171W, strain sec66, stronger effect = lower value 1.01 | locus YBR229C, strain ROT2, stronger effect = lower value 0.956 | locus YBR231C, strain swc5, stronger effect = lower value 0.997 | locus YBR279W, strain paf1, stronger effect = lower value 1.01 | locus YCL011C, strain gbp2, stronger effect = lower value 1.01 | locus YCL016C, strain dcc1, stronger effect = lower value 0.992 | locus YCL029C, strain bik1, stronger effect = lower value 0.99 | locus YCL061C, strain MRC1 (second series), stronger effect = lower value 1 | locus YCL061C, strain MRC1, stronger effect = lower value 1 | locus YCL069W, strain vba3, stronger effect = lower value 1 | locus YCR088W, strain abp1, stronger effect = lower value 1.01 | locus YDL005C, strain med2, stronger effect = lower value 1.01 | locus YDL035C, strain GPR1, stronger effect = lower value 0.973 | locus YDL040C, strain nat1, stronger effect = lower value 1 | locus YDL074C, strain BRE1, stronger effect = lower value 0.909 | locus YDL101C, strain DUN1, stronger effect = lower value 0.978 | locus YDL134C, strain PPH21, stronger effect = lower value 0.976 | locus YDL185W, strain tfp1, stronger effect = lower value 0.959 | locus YDL192W, strain arf1, stronger effect = lower value 0.997 | locus YDR001C, strain nth1, stronger effect = lower value 1 | locus YDR069C, strain doa4, stronger effect = lower value 1.01 | locus YDR101C, strain arx1, stronger effect = lower value 1.01 | locus YDR137W, strain rgp1, stronger effect = lower value 0.973 | locus YDR150W, strain NUM1, stronger effect = lower value 0.971 | locus YDR159W, strain sac3, stronger effect = lower value 1.01 | locus YDR162C, strain NBP2, stronger effect = lower value 0.903 | locus YDR195W, strain ref2 0.927 | locus YDR297W, strain sur2, stronger effect = lower value 1 | locus YDR318W, strain mcm21, stronger effect = lower value 1.02 | locus YDR334W, strain swr1, stronger effect = lower value 0.993 | locus YDR335W, strain msn5, stronger effect = lower value 1.01 | locus YDR363W, strain ESC2, stronger effect = lower value 0.968 | locus YDR388W, stronger effect = lower value 0.995 | locus YDR392W, strain spt3, stronger effect = lower value 0.918 | locus YDR502C, strain sam2, stronger effect = lower value 0.989 | locus YEL003W, strain gim4, stronger effect = lower value 0.997 | locus YEL037C, strain rad23, stronger effect = lower value 1 | locus YEL061C, strain CIN8 (second series), stronger effect = lower value 0.996 | locus YEL061C, strain CIN8, stronger effect = lower value 0.984 | locus YER002W, strain NOP16, stronger effect = lower value 1.02 | locus YER015W, strain faa2, stronger effect = lower value 1 | locus YER016W, strain bim1, stronger effect = lower value 1 | locus YER110C, stronger effect = lower value 0.999 | locus YER111C, strain swi4, stronger effect = lower value 1 | locus YER155C, strain BEM2 (second series), stronger effect = lower value 0.996 | locus YER155C, strain BEM2, stronger effect = lower value 0.994 | locus YER167W, strain BCK2, stronger effect = lower value 1.01 | locus YFR010W, strain ubp6, stronger effect = lower value 1.01 | locus YGL078C, strain dbp3, stronger effect = lower value 0.979 | locus YGL086W, strain mad1, stronger effect = lower value 1.02 | locus YGL167C, strain pmr1, stronger effect = lower value 1 | locus YGL173C, strain kem1, stronger effect = lower value 1 | locus YGL227W, strain vid30, stronger effect = lower value 0.998 | locus YGL240W, strain doc1, stronger effect = lower value 0.994 | locus YGL248W, strain PDE1, stronger effect = lower value 0.973 | locus YGL253W, strain hxk2, stronger effect = lower value 1 | locus YGR078C, strain PAC10, stronger effect = lower value 0.958 | locus YGR135W, strain pre9, stronger effect = lower value 0.979 | locus YGR229C, strain SMI1, stronger effect = lower value 0.954 and 0.937 | locus YGR252W, strain gcn5, stronger effect = lower value 1.12 | locus YHR013C, strain ard1, stronger effect = lower value 0.969 | locus YHR027C, strain rpn1, stronger effect = lower value 1.01 | locus YHR030C, strain SLT2, stronger effect = lower value 1 and 0.996 | locus YHR079C, strain IRE1 (second series), stronger effect = lower value 1.01 | locus YHR079C, strain IRE1, stronger effect = lower value 0.993 | locus YHR094C, strain hxt1, stronger effect = lower value 0.996 | locus YHR129C, strain ARP1, stronger effect = lower value 0.993 | locus YHR142W, strain chs7, stronger effect = lower value 1.01 | locus YHR200W, strain rpn10, stronger effect = lower value 1.01 | locus YIL066C, strain RNR3, stronger effect = lower value 0.962 | locus YIL073C, strain SPO22, stronger effect = lower value 1.06 | locus YIL125W, strain kgd1, stronger effect = lower value 0.998 | locus YIR030C, strain dcg1, stronger effect = lower value 1.01 | locus YJL092W, strain hpr5, stronger effect = lower value 1 | locus YJL095W, strain BCK1 (second series), stronger effect = lower value 0.997 | locus YJL095W, strain BCK1, stronger effect = lower value 0.963 and 0.978 | locus YJL115W, strain asf1, stronger effect = lower value 1 | locus YJL129C, strain trk1, stronger effect = lower value 0.994 | locus YJL134W, strain LCB3, stronger effect = lower value 0.993 | locus YJL154C, strain vps35, stronger effect = lower value 0.996 | locus YJL164C, strain tpk1, stronger effect = lower value 0.995 | locus YJL166W, strain qcr8, stronger effect = lower value 1.01 | locus YJL168C, strain set2, stronger effect = lower value 0.998 | locus YJL187C, strain SWE1 (second series), stronger effect = lower value 0.943 | locus YJL187C, strain SWE1, stronger effect = lower value 1.01 | locus YJR043C, strain POL32, stronger effect = lower value 1.03 | locus YJR066W, strain TOR1, stronger effect = lower value 0.934
